ELG1 repair inh = qHTS screen for small molecules that inhibit ELG1-dependent DNA repair in human embryonic kidney (HEK293T) cells expressing luciferase-tagged ELG1; Potency, µM (highest dose often 46.1 µM), actives largely listed as inhibitors; HEK293T ELG1-luciferase reporter, luminescence, 16 h; DNA damage induced by 5-fluorouridine; actives 2.3% (n = 330,000); note: nearly all actives have a fitted effect of over 55% in size
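Quantitative HTS, concentration-response format. 2,000 cells/well co-treated with 5-fluorouridine and compound, 16 hr in 5% CO2 at 37 °C; ONE-Glo luminescence read after 30 min.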
Giardia killer = Small Molecules that selectively kill Giardia lamblia: qHTS; Giardia lamblia trophozoite viability; actives 0.15% (n = 340,000); activity change, % at 7.66 µM, hits read low; in the data active = activity change below about -80%; inconclusive = between about -30% and that limit;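 note: parasites exposed to compound for two days anaerobically before the ATP read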
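Killing of trophozoites was scored by loss of ATP luminescence after a 48 hrs anaerobic exposure to compounds at 37 deg C, using 100 cells per well.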
IL1B secr inh = qHTS for Inhibitors of Inflammasome Signaling: IL-1-beta AlphaLISA Primary Screen; actives 4.7% (n = 360,000); activity change, % at 57.5 µM; THP-1 LPS/ATP IL-1B secretion, AlphaLISA, 16 h; hits give low values; AID 743279, 2014; in the data active = activity change below about -50%; inconclusive = mostly about -30% to -49%
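THP-1 cells pretreated 1 hr with compounds (up to 57.5 uM final), then stimulated with LPS (250 ng/mL final) plus ATP (1.25 mM final); secreted IL-1B measured by AlphaLISA after 16 hr, decreased signal indicating inhibition.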
DT40 TDP1 CPT = qHTS for Inhibitors of human tyrosyl-DNA phosphodiesterase 1 (TDP1): qHTS in cells in presence of CPT; chicken DT40 Tdp1-/-;hTDP1 cells + 20 nM CPT, ATP luminescence, 48 h; Potency, µM (highest dose often 46.2 µM), most hits filed as inhibitors; actives 12% (n = 420,000); note: nearly all actives have a fitted effect of over 55% in size
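Cell growth measured by CellTiter-Glo luminescence after a minimum 48 h, 37 C compound exposure with 20 nM CPT in Tdp1-knockout DT40 cells stably expressing hTDP1, seeded 400/well; qHTS titration format.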
TDP1 block = qHTS Assay for Inhibitors of Tyrosyl-DNA Phosphodiesterase (TDP1); actives 0.28% (n = 350,000); Potency, µM (series often up to 130 µM), hits mostly inhibitors; recombinant TDP1, AlphaScreen DNA substrate cleavage; AID 485290, 2010; Tyrosyl-DNA phosphodiesterase 1 (Homo sapiens), Q9NUW8; note: nearly all actives have a fitted effect of over 40% in size
Target sequence (Q9NUW8 whole entry, looked up): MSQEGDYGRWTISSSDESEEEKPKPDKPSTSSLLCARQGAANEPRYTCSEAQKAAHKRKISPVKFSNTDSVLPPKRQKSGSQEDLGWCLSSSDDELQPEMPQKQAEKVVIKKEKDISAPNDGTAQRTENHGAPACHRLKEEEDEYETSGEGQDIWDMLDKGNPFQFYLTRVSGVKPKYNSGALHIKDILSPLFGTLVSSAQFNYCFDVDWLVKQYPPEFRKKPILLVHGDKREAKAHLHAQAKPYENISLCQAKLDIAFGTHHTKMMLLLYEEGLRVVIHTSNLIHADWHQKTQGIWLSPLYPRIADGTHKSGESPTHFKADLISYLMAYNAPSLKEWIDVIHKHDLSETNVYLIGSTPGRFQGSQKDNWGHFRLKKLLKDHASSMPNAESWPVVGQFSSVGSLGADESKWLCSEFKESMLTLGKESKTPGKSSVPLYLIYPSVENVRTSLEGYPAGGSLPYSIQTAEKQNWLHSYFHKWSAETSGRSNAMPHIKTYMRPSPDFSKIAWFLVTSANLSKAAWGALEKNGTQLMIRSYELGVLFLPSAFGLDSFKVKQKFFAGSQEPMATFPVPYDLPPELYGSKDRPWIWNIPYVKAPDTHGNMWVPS
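AlphaScreen read-out: signal falls as enzyme removes the 3' tyrosine-FITC from a 5'-biotinylated DNA oligo (15 nM, 5 min, RT). Enzyme was E. coli-made recombinant Tdp1 at 1 nM, exposed to compound for 15 min beforehand; beads 10 ug/ml, 10 min.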
DT40 TDP1 no CPT = qHTS for Inhibitors of human tyrosyl-DNA phosphodiesterase 1 (TDP1): qHTS in cells in absence of CPT | DT40 Tdp1-/- hTDP1 cells, no CPT, ATP luminescence, 48 h | actives 15% (n = 420,000) | Potency, µM (titrated, usually from 46.2 µM), hits mostly inhibitors; note: nearly all actives have a fitted effect of over 55% in size
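Stably hTDP1-transfected Tdp1-null chicken DT40 cells were treated with library compounds minus camptothecin and grown for at least 48 hr at 37 °C, after which cellular ATP was quantified by luminescence.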
Of the large screens only hits and unclear results are named; the others gave an inactive call; ! = repeats disagree. Hits are enriched below; roughly 19% of the tested compounds scored in any of these assays. Unless noted, calls come from the whole dose curve; as a rule, active = well fitted curve in the direction sought with a large enough effect; inconclusive = small, poorly fitted or top-dose-only effect, or another doubt; inactive = no such curve, though single readings can be large; an effect the other way counts as inactive or inconclusive.

COc1ccccc1/C=C1\SC(N2CCC(C)CC2)=NC1=O	IL1B secr inh inconclusive, DT40 TDP1 CPT inconclusive, DT40 TDP1 no CPT 23µM (no result: TDP1 block)
CC(C)(C)c1ccc(CNc2ccc([N+](=O)[O-])cn2)cc1	ELG1 repair inh inconclusive, DT40 TDP1 CPT inconclusive, DT40 TDP1 no CPT 23µM
CN(CCOc1ccc(-c2ccn(S(=O)(=O)c3cccc4ccccc34)n2)cc1)c1ccccn1	DT40 TDP1 no CPT inconclusive
COc1ccc(Cl)cc1NC(=O)c1c(NCc2ccc(C)o2)sc2c1CCC(C)C2 (stereo not given)	DT40 TDP1 CPT inconclusive, DT40 TDP1 no CPT 16.4µM (no result: ELG1 repair inh, Giardia killer, IL1B secr inh)
COc1ccc(CCNC(=O)C(C(=O)c2ccccc2)n2cc(Cl)ccc2=O)cc1OC (stereo not given)	none
Cc1c(OCC(=O)NCCCN2CCOCC2)ccc2c1oc(=O)c1ccccc12	DT40 TDP1 CPT inconclusive, DT40 TDP1 no CPT inconclusive
COc1cc(CNCc2cc(OC)ccc2OC)cc(OC)c1	IL1B secr inh -57, DT40 TDP1 CPT inconclusive (no result: TDP1 block)
O=C1C2C(c3ccccc3)CC=CC2[C@H](c2cccc([N+](=O)[O-])c2)N1Cc1ccccc1 (stereo not given in full)	DT40 TDP1 CPT 16.4µM, DT40 TDP1 no CPT inconclusive
COc1cccc(-c2cc(C(F)(F)F)n3ncc(C(=O)NCC4CCCO4)c3n2)c1 (stereo not given)	ELG1 repair inh 6.5µM, DT40 TDP1 CPT inconclusive, DT40 TDP1 no CPT 23µM
CCC(C)n1c(SCc2ccc([N+](=O)[O-])cc2)nc2ccsc2c1=O (stereo not given)	ELG1 repair inh inconclusive, IL1B secr inh inconclusive, DT40 TDP1 CPT 23µM, DT40 TDP1 no CPT 21µM
COC(=O)[C@H](CC(C)C)NS(=O)(=O)c1ccc(F)cc1Br	DT40 TDP1 no CPT inconclusive (no result: ELG1 repair inh, Giardia killer, TDP1 block)
COc1ccc2cc3cc(C(=O)NCC4COc5ccccc5O4)oc3nc2c1 (stereo not given)	ELG1 repair inh inconclusive, DT40 TDP1 CPT inconclusive, DT40 TDP1 no CPT 16µM
Cc1cccc(NC(=O)c2ccc(F)c(S(=O)(=O)N3CCC4(CC3)OCCO4)c2)c1	ELG1 repair inh inconclusive, DT40 TDP1 CPT inconclusive, DT40 TDP1 no CPT inconclusive
CC1Cc2cc(S(=O)(=O)CCC(=O)Nc3ccc(F)cc3)ccc2N1C(=O)C1CC1 (stereo not given)	DT40 TDP1 CPT inconclusive, DT40 TDP1 no CPT inconclusive (no result: ELG1 repair inh, Giardia killer, IL1B secr inh)
CS(=O)(=O)c1ccc(C(=O)OCC(=O)NC(=O)C2CCCCC2)cc1[N+](=O)[O-]	ELG1 repair inh inconclusive, IL1B secr inh -60, DT40 TDP1 CPT 9.2µM, DT40 TDP1 no CPT inconclusive
CCOc1ccc2nc(N(CCN(CC)CC)C(=O)/C=C/c3cccs3)sc2c1	IL1B secr inh -97, DT40 TDP1 CPT inconclusive, DT40 TDP1 no CPT inconclusive
Cc1c(Cl)cccc1NC(=O)Cn1cc2c(n1)CCCC2	none (no result: ELG1 repair inh, Giardia killer, IL1B secr inh)
Cc1ccc(C2/C(=C(\O)c3ccc4c(c3)OCCO4)C(=O)C(=O)N2CC2CCCO2)cc1 (stereo not given)	none
CSc1ccc2nnc(-c3ccc(C)cc3)n2n1	Giardia killer inconclusive, DT40 TDP1 CPT inconclusive, DT40 TDP1 no CPT 11.2µM (no result: ELG1 repair inh, IL1B secr inh)
Cc1ccc(Nc2ccc(N3CCN(C(=O)c4ccc([N+](=O)[O-])cc4Cl)CC3)nn2)cc1	DT40 TDP1 CPT 21µM, DT40 TDP1 no CPT 18µM (no result: ELG1 repair inh, Giardia killer, IL1B secr inh)
Oc1ccc2n[nH]nc2c1	DT40 TDP1 no CPT inconclusive
CNc1oc(-c2ccccc2F)nc1S(=O)(=O)c1ccc(C)cc1	none
CCc1ccc(NC(=O)C(=O)NCCc2csc(-c3cccc(F)c3)n2)cc1	none (no result: ELG1 repair inh, Giardia killer, IL1B secr inh)
COc1cccc(NC(=O)c2cc(-c3ccncc3)nc3c(C)cc(C)cc23)c1	ELG1 repair inh inconclusive, DT40 TDP1 CPT inconclusive, DT40 TDP1 no CPT 23µM
CCOc1ccc(S(=O)(=O)Nc2cc3c(C(=O)OC)c(COC)oc3c3ccccc23)cc1	DT40 TDP1 CPT 5.17µM, DT40 TDP1 no CPT 3.66µM (no result: ELG1 repair inh, Giardia killer, IL1B secr inh, TDP1 block)
O=C(O)c1cc2nc(-c3ccccc3)cc(-c3ccccc3)n2n1	none
Cc1nc2ncnn2c(N2CCN(c3cccc(C(F)(F)F)c3)CC2)c1C	ELG1 repair inh inconclusive, IL1B secr inh inconclusive, DT40 TDP1 CPT 16.4µM, DT40 TDP1 no CPT 20.6µM
O=C(CSc1ccsc1[N+](=O)[O-])NCc1ccco1	Giardia killer inconclusive (no result: TDP1 block)
COc1ccc(-c2nc(SC(C)C(=O)NCC3CCCO3)n[nH]2)cc1 (stereo not given)	DT40 TDP1 CPT 8.2µM, DT40 TDP1 no CPT 9.2µM
Cc1cc(F)ccc1S(=O)(=O)N1CCCOC1CNC(=O)C(=O)NCCCN1CCOCC1 (stereo not given)	none
